# Several values for one entry are separate records, joined by “and”; a condition that tells them apart may be missing. Identical values can stand only once. More than one record can exist for a structure, and the calls need not agree. Activity calls are given as the source filed them. Unless noted, how the calls were made is not given here.
# Assays:
# [1] = circadian clock period modulators, cell-based, LOPAC library, luminescence reporter (AID 2774); details: circadian reporter cells, at 7 µM, actives lie on both sides;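 further: values are relative to mean of DMSO wells on each plate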
# [2] = tested on: Hepatitis C virus NS3 helicase; assay: HCV NS3 helicase inhibitors, primary screen, biochemical, fluorescence polarization, LOPAC1280 library (AID 687035; in the data active means inhibition above about 37%); details: Purified HCV NS3 helicase, Cy5-dT15 ssDNA binding fluorescence polarization; stronger effect = higher value; concentration not given here
# [3] = Cy5 fluorescence quenching or enhancement artefacts, artefact control for HCV NS3 helicase inhibitor project, biochemical, LOPAC1280 (AID 687037); details: Cy5-DNA-NS3h complex fluorescence interference counterscreen
# [4] = tested on: Aerobactin synthetase IucA (Klebsiella pneumoniae); assay: IucA aerobactin synthetase inhibitors, biochemical, Tocris library, absorbance (AID 1345561); details: purified IucA enzyme assay, absorbance (OD) read-out; stronger effect = lower value;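 tested at 8 µM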;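 further: 100% = enzyme without compound and 0% = no enzyme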
# [5] = sensitizers of A549 cells to miR-34 induction, primary screen, imaging, A549 dox-inducible miR-34, nuclei and caspase counts (AID 1347080;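 active means compounds whose cell count with miR-34 switched on is under 0.7 times the count with it off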); details: A549 miR-34 inducible, Hoechst nuclei count, 48 h
# [6] = phospholipid biosynthesis inhibitors in animal cells, primary screen, cell-based, LOPAC library, screen 4 (AID 1347384); details: phospholipid biosynthesis inhibition screen, at 10 µM
# [7] = viability rescue of complex I mutant cybrids, primary screen, cell-based, galactose medium, ATP luminescence (AID 1645843;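 active means z-score of at least 1.8 in each of two replicates, scored against plate mean and spread of sample wells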;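 further: positive z means more ATP and so rescue of galactose-driven cybrid death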); details: complex I mutant cybrid cells, 72 h, stronger effect = higher value
# [8] = stronger effect = lower value, cell number ratio, induced over uninduced
# [9] = measured here: relative caspase fold change +Dox/-Dox
# [10] = measured here: total cells with miR-34 induction, stronger effect = lower value
# [11] = measured here: total cells without miR-34 induction
SMILES,period change [1],inhibition [2],fluorescence ratio (interference) [3],remaining activity [4],"fold change [5, 8]","fold change [5, 9]","cell count [5, 10]","cell count [5, 11]",outcome [6],z-score [7]
CNC(=O)c1cc2c(cn1)[nH]c1ccccc12,-0.24 h (inactive),0% (inactive),1 (inactive),99.6% (inactive),0.95 (inactive) and 0.891 (inactive),1.84 and 0.981,8950 and 7610,9420 and 8540,inactive,2.76 (active) and 1.85 (inactive)
CC#CCOC(=O)c1c(C)nc2sc3c(c2c1N)CCC(O)C3 (stereo not given),-0.09 h (inactive),-3% (inactive),1 (inactive),102% (inactive),0.861 (inactive) and 0.824 (inactive),0.901 and 1,7740 and 5720,8990 and 6940,inactive,-1.22 (inactive) and -0.71 (inactive)
COc1ccc(NC(=O)c2ccc(-c3ccc(-c4noc(C)n4)cc3C)cc2)cc1N1CCN(C)CC1,0.065 h (inactive),-3% (inactive),0.9 (inactive),119% (inactive),0.954 (inactive) and 1.08 (inactive),0.805 and 0.587,510 and 1390,535 and 1290,inactive,-1.29 (inactive) and -0.715 (inactive)
CCCCCCN(CCCCCC)C(=O)Cc1c(-c2ccc(F)cc2)[nH]c2ccccc12,-0.08 h (inactive),1% (inactive),1 (inactive),100% (inactive),1.29 (inactive) and 0.933 (inactive),1.15 and 0.997,5020 and 4030,3880 and 4320,inactive,-1.04 (inactive) and -1.23 (inactive)
O=c1[nH]c2cc([N+](=O)[O-])c([N+](=O)[O-])cc2[nH]c1=O,0.075 h (inactive),-4% (inactive),1 (inactive),109% (inactive),0.955 (inactive) and 0.937 (inactive),1 and 0.778,9840 and 7960,10300 and 8490,inactive,-0.11 (inactive) and 0.22 (inactive)
NC[C@@H]1O[C@H](C23CC4CC(CC(C4)C2)C3)Cc2c1ccc(O)c2O,0.01 h (inactive),-3% (inactive),0.9 (inactive),123% (inactive),1.09 (inactive) and 0.908 (inactive),1.75 and 0.979,4260 and 7980,3890 and 8790,inactive,-1.5 (inactive) and -0.775 (inactive)
O=c1onc2cnc3ccccc3n12,0.13 h (inactive),0% (inactive),1 (inactive),108% (inactive),1.09 (inactive) and 0.945 (inactive) and 0.946 (inactive),1.29 and 1.08 and 0.805,8010 and 5220 and 7630,7350 and 5530 and 8060,inactive,0.125 (inactive) and 0.635 (inactive)
NCC(O)(CS(=O)(=O)O)c1ccc(Cl)cc1 (stereo not given),0.035 h (inactive),-2% (inactive),1 (inactive),105% (inactive),0.977 (inactive),2.17 and 0.803,9480 and 8580,9700 and 8780,inactive,0.265 (inactive) and -0.115 (inactive)
